# Test results as given in PMC11062922 (Nature Chemical Biology, 2023).
# Where two headings read alike, the source gives them in different places.
# Tests used:
# BMPR1B = test system: BMPR1B; parameters: species or system human, MV4-11 + K-562 + COLO205 + SK-N-BE2 + OVCAR-8; conditions: read-out: apparent Kd, n = 1
# MAP3K4 = test system: MAP3K4; parameters: species or system human, MV4-11 + K-562 + COLO205 + SK-N-BE2 + OVCAR-8; conditions: read-out: apparent Kd, n = 1
# WEE1 = test system: WEE1; parameters: species or system human, MV4-11 + K-562 + COLO205 + SK-N-BE2 + OVCAR-8; conditions: read-out: apparent Kd, n = 1
# EPHA7 = test system: EPHA7; parameters: species or system human, MV4-11 + K-562 + COLO205 + SK-N-BE2 + OVCAR-8; conditions: read-out: apparent Kd, compound concentrations: 100 nM and 1000 nM (sheet 'Samples'), n = 1
# ERN2 = test system: ERN2; parameters: species or system human, MV4-11 + K-562 + COLO205 + SK-N-BE2 + OVCAR-8; conditions: read-out: apparent Kd, n = 1
# FES = test system: FES; parameters: species or system human, MV4-11 + K-562 + COLO205 + SK-N-BE2 + OVCAR-8; conditions: read-out: apparent Kd, compound concentrations: 100 nM and 1000 nM (sheet 'Samples'), n = 1
# CDK1_CycB1 = conditions: Highest Assay Concentration (M): 9.9999999999999995E-7
# CK2alpha1 = conditions: Highest Assay Concentration (M): 9.9999999999999995E-7
# CK2alpha2 = conditions: Highest Assay Concentration (M): 9.9999999999999995E-7
# CDK13 = test system: CDK13; parameters: species or system human, MV4-11 + K-562 + COLO205 + SK-N-BE2 + OVCAR-8; conditions: read-out: apparent Kd, compound concentrations: 100 nM and 1000 nM (sheet 'Samples'), n = 1
# ACAD8 = test system: ACAD8; parameters: species or system human, MV4-11 + K-562 + COLO205 + SK-N-BE2 + OVCAR-8; conditions: read-out: apparent Kd; compound concentrations: 100 nM and 1000 nM (sheet 'Samples'), CATDS: 3.4609202589527301E-3; n = 1
# BMPR2 = test system: BMPR2; parameters: species or system human, MV4-11 + K-562 + COLO205 + SK-N-BE2 + OVCAR-8; conditions: read-out: apparent Kd; compound concentrations: 100 nM and 1000 nM (sheet 'Samples'), CATDS: 4.3596889964012502E-3; n = 1
# MAP2K6 = test system: MAP2K6; parameters: species or system human, MV4-11 + K-562 + COLO205 + SK-N-BE2 + OVCAR-8; conditions: read-out: apparent Kd; compound concentrations: 100 nM and 1000 nM (sheet 'Samples'), CATDS: 4.6544489898713796E-3; n = 1
# MST1R = test system: MST1R; parameters: species or system human, MV4-11 + K-562 + COLO205 + SK-N-BE2 + OVCAR-8; conditions: read-out: apparent Kd; compound concentrations: 100 nM and 1000 nM (sheet 'Samples'), CATDS: 4.6001362310290703E-3; n = 1
# NEK3 = test system: NEK3; parameters: species or system human, MV4-11 + K-562 + COLO205 + SK-N-BE2 + OVCAR-8; conditions: read-out: apparent Kd; compound concentrations: 100 nM and 1000 nM (sheet 'Samples'), CATDS: 4.0159133314047798E-3; n = 1
# TAOK3 = test system: TAOK3; parameters: species or system human, MV4-11 + K-562 + COLO205 + SK-N-BE2 + OVCAR-8; conditions: read-out: apparent Kd; compound concentrations: 100 nM and 1000 nM (sheet 'Samples'), CATDS: 4.5729665408397397E-3; n = 1
# VDAC3 = test system: VDAC3; parameters: species or system human, MV4-11 + K-562 + COLO205 + SK-N-BE2 + OVCAR-8; conditions: read-out: apparent Kd; compound concentrations: 100 nM and 1000 nM (sheet 'Samples'), CATDS: 4.6944952504306397E-3; n = 1
# ILK = test system: ILK; parameters: species or system human, MV4-11 + K-562 + COLO205 + SK-N-BE2 + OVCAR-8; conditions: read-out: apparent Kd; compound concentrations: 100 nM and 1000 nM (sheet 'Samples'), CATDS: 0.188303369583949; n = 1
# [1] = compound concentrations:100 nM and 1000 nM (sheet 'Samples')
smiles,measurement,setting,value
CNC(=O)c1ccccc1Nc1nc(Nc2ccc(N3CCOCC3)cc2)ncc1Cl.Cl [GSK1576028A],potency estimated from few doses,BMPR1B; [1],429 nM
same,potency estimated from few doses,MAP3K4; [1],1690 nM
same,potency estimated from few doses,WEE1; [1],20.5 nM
CCOC(=O)N1CCC(n2cnc(-c3ccc(F)cc3)c2-c2ccnc(N)n2)CC1 [SB-219952],potency estimated from few doses,EPHA7; CATDS: 8.0080287869844797E-3,1690 nM
Cc1cccc(Nc2nc(N[C@H]3CCCC[C@H]3N)ncc2C(N)=O)c1.Cl [GSK986310C],potency estimated from few doses,ERN2; [1],1400 nM
COc1ccc(Nc2ncc(C#N)c(Nc3ccccc3C(N)=O)n2)cc1N1CCN(C)CC1.Cl [GSK1558669A],potency estimated from few doses,FES; CATDS: 8.0815646455300594E-3,387 nM
same,potency estimated from few doses,"MAP3K4; compound concentrations: 100 nM and 1000 nM (sheet 'Samples'), CATDS: 1.60153050048602E-2",57.9 nM
same,potency estimated from few doses,"WEE1; compound concentrations: 100 nM and 1000 nM (sheet 'Samples'), CATDS: 4.3913811824171201E-2",10.4 nM
O=C1N=C(NCCc2ccc(Cl)cc2)S/C1=C\c1ccc2ncccc2c1 [RO4498479-000],potency estimated from few doses,FES; CATDS: 7.5853712865523596E-3,1210 nM
COc1cc(Nc2ncc3c(C)nc(-c4cc5ccccc5[nH]4)n3n2)cc(OC)c1OC [GW869516X],IC50,CDK1_CycB1,1.97e-06 M
same,IC50,CK2alpha1,8.51e-08 M
same,IC50,CK2alpha2,3.37e-08 M
CONC1=NC(=O)/C(=C/c2ccc3ncccc3c2)S1 [RO4613269-000],IC50,CDK1_CycB1,2.74e-06 M
same,IC50,CK2alpha1,1.16e-07 M
same,IC50,CK2alpha2,6.53e-08 M
O=C1NC(=O)/C(=C/c2ccc3ncccc3c2)S1 [RO4603632-000],IC50,CDK1_CycB1,8.37e-06 M
same,IC50,CK2alpha1,5.79e-07 M
same,IC50,CK2alpha2,3.72e-07 M
Cc1cccc2c(-c3ccncn3)c(-c3ccc(F)cc3)nn12 [GW515532X],potency estimated from few doses,CDK13; CATDS: 0.21960096407146401,1800 nM
Cn1ncc2c(N)ncnc21 [SKF-18267],potency estimated from few doses,ACAD8,2010 nM
same,potency estimated from few doses,"BMPR1B; compound concentrations: 100 nM and 1000 nM (sheet 'Samples'), CATDS: 8.9058122855820206E-3",311 nM
same,potency estimated from few doses,BMPR2,1090 nM
same,potency estimated from few doses,CDK13; CATDS: 3.42159578661501E-3,2090 nM
same,potency estimated from few doses,EPHA7; CATDS: 4.1620084388922602E-3,1210 nM
same,potency estimated from few doses,"ERN2; compound concentrations: 100 nM and 1000 nM (sheet 'Samples'), CATDS: 4.8185865403999398E-3",877 nM
same,potency estimated from few doses,FES; CATDS: 5.1575309929755304E-3,766 nM
same,potency estimated from few doses,MAP2K6,943 nM
same,potency estimated from few doses,"MAP3K4; compound concentrations: 100 nM and 1000 nM (sheet 'Samples'), CATDS: 4.0015325722358502E-3",1340 nM
same,potency estimated from few doses,MST1R,967 nM
same,potency estimated from few doses,NEK3,1320 nM
same,potency estimated from few doses,TAOK3,979 nM
same,potency estimated from few doses,VDAC3,926 nM
same,potency estimated from few doses,"WEE1; compound concentrations: 100 nM and 1000 nM (sheet 'Samples'), CATDS: 4.2054880043609797E-3",1180 nM
O=C1N=C(Nc2ccccc2)S/C1=C\c1ccc2ncccc2c1 [RO4493940-000],potency estimated from few doses,ILK,1500 nM
same,IC50,CDK1_CycB1,2.88e-06 M
same,IC50,CK2alpha1,6.67e-08 M
same,IC50,CK2alpha2,5.11e-08 M
